Assay results from PubChem BioAssay (EPA / NIEHS).
Several values for one entry are separate records, joined by “and”; a condition that tells them apart may be missing. Equal values may be shown once. Records with an inconclusive call do not appear. The source holds several records for some structures; these can differ, active in one and inactive in another. Activity calls are given as the source filed them. Rule for the calls, unless noted: active = hit-call score of the fitted dose curve at least 0.9, where 1 is the maximum; inactive = score below 0.9.

What was measured:
[1] = BSK_4H_Eotaxin3: BioMAP Diversity Plus: 4H Assay for Eotaxin 3 Biomarker Activity (AID 2283000); conditions: primary human endothelial cells (HUVEC); actives raise or lower the signal
Outline: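 Chemicals were added to human umbilical vein endothelium cultures, and Eotaxin-3 was quantified by ELISA at 24 h. Values were derived by bidirectional fitting with DMSO serving as negative control and activity baseline.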

[2] = target: human Peroxisome Proliferator-activated Receptor alpha (PPARa), PPARA (gene 5465) (UniProt Q07869); experiment: ATG_PPARa_TRANS: Attagene TRANS-FACTORIAL HepG2 Assay for human Peroxisome Proliferator-activated Receptor alpha (PPARa) (AID 2283001; active = hit-call score of the fitted dose curve at least 0.9, where 1 is the maximum)
Outline: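 Read-out is fluorescence of reporter cDNA fragments resolved by capillary electrophoresis after RT-PCR. Human HepG2 liver cells carried transfected PPARa-Gal4 chimera and GAL4-UAS reporter units, treated 24 h; activity scored as increase over DMSO.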

[3] = read-out: Intercellular Adhesion Molecule 1 (ICAM1), ICAM1 (gene 3383); experiment: BSK_3C_ICAM1: BioMAP Diversity Plus: 3C Assay for Intercellular Adhesion Molecule 1 (ICAM1) Biomarker Activity (AID 2283003); conditions: primary human endothelial cells (HUVEC); actives raise or lower the signal
Outline: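 ICAM-1 levels measured by ELISA after HUVEC cultures in the 3C system had been dosed for 24 h. Gain or loss of signal relative to DMSO was fitted in both directions.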

[4] = target: Retinoic acid receptor alpha (Homo sapiens) (UniProt P10276); experiment: ATG_RARa_TRANS: Attagene TRANS-FACTORIAL HepG2 Assay for human Retinoic Acid Receptor alpha (RARa) (AID 2283005; active = hit-call score of the fitted dose curve at least 0.9, where 1 is the maximum)
Outline: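 Reporter transcripts, measured by RT-PCR with fluorescent labeling and capillary electrophoresis after 24 h dosing, reflect activity of an exogenous human RARa–GAL4 fusion in transiently transfected HepG2. Fitted for increase relative to DMSO.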

[5] = BSK_3C_Proliferation: Cell Proliferation Assessment in the BioMAP Diversity Plus: 3C Assay (AID 2283006); conditions: primary human endothelial cells (HUVEC);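 for AC50: potency may reflect either rise or fall in cell number versus DMSO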
Outline: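 Read-out is total protein by SRB absorbance at 560 nm, taken as a proxy for relative cell number. Primary human umbilical vein endothelium cultured below confluence was dosed for 48 h, TCA-fixed and SRB-stained; curves were fitted bidirectionally versus DMSO.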

[6] = target: Nuclear receptor subfamily 1 group I member 2 (Homo sapiens) (UniProt O75469); experiment: ATG_PXR_TRANS: Attagene TRANS-FACTORIAL HepG2 Assay for human Pregnane X Receptor (PXR) (AID 2283008; active = hit-call score of the fitted dose curve at least 0.9, where 1 is the maximum)
Outline: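 HepG2 cells transiently transfected with GAL4-UAS reporter units and PXR-Gal4 chimera, exposed 24 h. Reporter mRNA quantified by RT-PCR, fluorescent labelling, HpaI digestion and capillary electrophoresis; gain of signal vs DMSO.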

[7] = target: human RAR-related Orphan Receptor gamma (RORg), RORC (gene 6097) (UniProt P51449); experiment: ATG_RORg_TRANS: Attagene TRANS-FACTORIAL HepG2 Assay for human RAR-related Orphan Receptor gamma (RORg) (AID 2283011; active = hit-call score of the fitted dose curve at least 0.9, where 1 is the maximum)
Outline: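 First, HepG2 liver cells were transfected with GAL4-UAS-driven reporter constructs and the RORg-Gal4 fusion. Next, they were treated with chemical for 24 h. Finally, reporter mRNA was quantified by RT-PCR and capillary electrophoresis, with upward activity fitted against DMSO.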

[8] = target: human Retinoid X Receptor beta (RXRb), RXRB (gene 6257) (UniProt P28702); experiment: ATG_RXRb_TRANS: Attagene TRANS-FACTORIAL HepG2 Assay for human Retinoid X Receptor beta (RXRb) (AID 2283013; active = hit-call score of the fitted dose curve at least 0.9, where 1 is the maximum)
Outline: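 Transfect HepG2 with GAL4-UAS multi-reporter constructs (chimeric NR-Gal4, TRANS format); dose compound 24 h; isolate RNA, RT-PCR, FAM primer extension, HpaI digest; quantify by capillary electrophoresis; positive direction vs DMSO.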

[9] = target: human Thyroid Receptor alpha (THRa1), THRA (gene 7067) (UniProt P10827); experiment: ATG_THRa1_TRANS: Attagene TRANS-FACTORIAL HepG2 Assay for human Thyroid Receptor alpha (THRa1) (AID 2283014; active = hit-call score of the fitted dose curve at least 0.9, where 1 is the maximum)
Outline: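 Reporter transcript induction, read by capillary electrophoresis of 6-FAM-labelled RT-PCR products, reflects activity of a transfected THRa1-Gal4 fusion in HepG2 liver cells. Cells were dosed for 24 h; activity was fitted in the positive direction against DMSO.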

[10] = read-out: E-selectin (Homo sapiens) (UniProt P16581); experiment: BSK_3C_Eselectin: BioMAP Diversity Plus: 3C Assay for Eselectin Biomarker Activity (AID 2283015); conditions: primary human endothelial cells (HUVEC); actives raise or lower the signal
Outline: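 ELISA read-out of E-selectin on endothelial monolayers after 24 h chemical treatment. Human umbilical vein primary cells served as the system, with DMSO defining baseline activity for bidirectional fitting.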

[11] = read-out: Interleukin-1 alpha (IL1a), IL1A (gene 3552); experiment: BSK_BE3C_IL1a: BioMAP Diversity Plus: BE3C Assay for Interleukin-1 alpha (IL1a) Biomarker Activity (AID 2283016); conditions: primary human bronchial epithelial cells; actives raise or lower the signal
Outline: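 BE3C primary human bronchial epithelium; cpd 24 h; IL-1a by ELISA; bidirectional fit vs DMSO; parallel SRB (0.1% SRB, 10% TCA fix, 560 nm) for cytotoxicity.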

[12] = read-out: Monocyte Chemoattractant Protein-1 (MCP1), CCL2 (gene 6347); experiment: BSK_3C_MCP1: BioMAP Diversity Plus: 3C Assay for Monocyte Chemoattractant Protein-1 (MCP1) Biomarker Activity (AID 2283017); conditions: primary human endothelial cells (HUVEC); actives raise or lower the signal
Outline: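 ELISA read-out of MCP-1 from human umbilical vein endothelial cell cultures harvested 24 h post-dosing. Gain or loss of signal was fitted relative to DMSO.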

[13] = read-out: Monocyte Chemoattractant Protein-1 (MCP1), CCL2 (gene 6347); experiment: BSK_4H_MCP1: BioMAP Diversity Plus: 4H Assay for Monocyte Chemoattractant Protein-1 (MCP1) Biomarker Activity (AID 2283018); conditions: primary human endothelial cells (HUVEC); actives raise or lower the signal
Outline: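 ELISA read-out of MCP-1 from human vascular endothelial primary cells taken at 24 hours after compound exposure. Activity was fitted in both directions relative to DMSO, which served as negative control.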

[14] = read-out: Human Leukocyte Antigen - DR isotype (HLADR), HLA-DRA (gene 3122); experiment: BSK_3C_HLADR: BioMAP Diversity Plus: 3C Assay for Human Leukocyte Antigen - DR isotype (HLADR) Biomarker Activity (AID 2283019); conditions: primary human endothelial cells (HUVEC); actives raise or lower the signal
Outline: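 ELISA readout of surface HLA-DR on human umbilical vein endothelium, taken 24 h after chemical treatment. Gain- and loss-of-signal were both fitted relative to DMSO.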

[15] = target: human Peroxisome Proliferator-activated Receptor delta (PPARd), PPARD (gene 5467) (UniProt Q03181); experiment: ATG_PPARd_TRANS: Attagene TRANS-FACTORIAL HepG2 Assay for human Peroxisome Proliferator-activated Receptor delta (PPARd) (AID 2283002; active = hit-call score of the fitted dose curve at least 0.9, where 1 is the maximum)
Outline: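 Transient HepG2 transfection (multiple GAL4-UAS RTUs, chimeric receptor-Gal4); 24 h dosing; total RNA → oligo(dT) RT → PCR → 6-FAM primer extension → HpaI cut → CE. Positive direction vs DMSO.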

[16] = target: Peroxisome proliferator-activated receptor gamma (Homo sapiens) (UniProt P37231); experiment: ATG_PPARg_TRANS: Attagene TRANS-FACTORIAL HepG2 Assay for human Peroxisome Proliferator-activated Receptor-gamma (PPARg) (AID 2283007; active = hit-call score of the fitted dose curve at least 0.9, where 1 is the maximum)
Outline: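 HepG2 cells are transiently transfected with GAL4-UAS reporter units driven by chimeric NR-Gal4 fusions and dosed for 24 h. Reporter mRNA is quantified by RT-PCR, 6-FAM labelling, HpaI digestion and capillary electrophoresis. Induction is scored against DMSO.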

[17] = target: human Retinoic Acid Receptor gamma (RARg), RARG (gene 5916) (UniProt P13631); experiment: ATG_RARg_TRANS: Attagene TRANS-FACTORIAL HepG2 Assay for human Retinoic Acid Receptor gamma (RARg) (AID 2283009; active = hit-call score of the fitted dose curve at least 0.9, where 1 is the maximum)
Outline: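 Transient transfection of HepG2 with multi-reporter constructs, then 24 h chemical treatment. Total RNA isolated, reverse-transcribed, PCR-amplified, fluorescently labelled and resolved by capillary electrophoresis; activity scored as mRNA induction versus DMSO.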

[18] = target: Retinoic acid receptor RXR-alpha (Homo sapiens) (UniProt P19793); experiment: ATG_RXRa_TRANS: Attagene TRANS-FACTORIAL HepG2 Assay for human Retinoid X Receptor alpha (RXRa) (AID 2283012; active = hit-call score of the fitted dose curve at least 0.9, where 1 is the maximum)
Outline: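 Transient transfection of human HepG2 with multiple GAL4-UAS reporter constructs; 24 h compound exposure; total RNA isolated, reverse-transcribed, PCR-amplified, 6-FAM labelled, HpaI-cut, resolved by capillary electrophoresis. Positive-direction fit versus DMSO.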

[19] = target: human RAR-related Orphan Receptor beta (RORb), RORB (gene 6096) (UniProt Q92753); experiment: ATG_RORb_TRANS: Attagene TRANS-FACTORIAL HepG2 Assay for human RAR-related Orphan Receptor beta (RORb) (AID 2283010; active = hit-call score of the fitted dose curve at least 0.9, where 1 is the maximum)
Outline: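 Readout is reporter-gene mRNA induction, detected as fluorescence after RT-PCR and capillary electrophoresis, fitted for gain of signal against DMSO controls. Transiently transfected HepG2 liver cells carrying GAL4-UAS reporter constructs were treated for 24 hours.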

Measured: AC50

Sequence of Peroxisome proliferator-activated receptor gamma (Homo sapiens) (P37231 whole entry, looked up, the tested form may be a part): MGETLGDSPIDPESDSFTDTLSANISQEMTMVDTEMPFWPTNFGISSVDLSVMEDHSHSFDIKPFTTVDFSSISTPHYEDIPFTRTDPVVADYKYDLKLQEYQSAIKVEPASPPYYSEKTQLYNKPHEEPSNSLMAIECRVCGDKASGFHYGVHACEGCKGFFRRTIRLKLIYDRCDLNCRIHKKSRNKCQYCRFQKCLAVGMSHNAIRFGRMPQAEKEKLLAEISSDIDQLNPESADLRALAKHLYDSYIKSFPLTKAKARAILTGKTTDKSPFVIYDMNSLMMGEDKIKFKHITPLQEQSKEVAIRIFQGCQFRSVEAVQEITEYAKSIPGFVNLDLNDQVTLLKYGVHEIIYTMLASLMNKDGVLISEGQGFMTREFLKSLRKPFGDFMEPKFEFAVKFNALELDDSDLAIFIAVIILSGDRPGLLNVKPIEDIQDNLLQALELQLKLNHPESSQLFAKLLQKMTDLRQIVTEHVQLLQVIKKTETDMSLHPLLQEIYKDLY
Sequence of human RAR-related Orphan Receptor beta (RORb), RORB (gene 6096) (Q92753 whole entry, looked up, the tested form may be a part): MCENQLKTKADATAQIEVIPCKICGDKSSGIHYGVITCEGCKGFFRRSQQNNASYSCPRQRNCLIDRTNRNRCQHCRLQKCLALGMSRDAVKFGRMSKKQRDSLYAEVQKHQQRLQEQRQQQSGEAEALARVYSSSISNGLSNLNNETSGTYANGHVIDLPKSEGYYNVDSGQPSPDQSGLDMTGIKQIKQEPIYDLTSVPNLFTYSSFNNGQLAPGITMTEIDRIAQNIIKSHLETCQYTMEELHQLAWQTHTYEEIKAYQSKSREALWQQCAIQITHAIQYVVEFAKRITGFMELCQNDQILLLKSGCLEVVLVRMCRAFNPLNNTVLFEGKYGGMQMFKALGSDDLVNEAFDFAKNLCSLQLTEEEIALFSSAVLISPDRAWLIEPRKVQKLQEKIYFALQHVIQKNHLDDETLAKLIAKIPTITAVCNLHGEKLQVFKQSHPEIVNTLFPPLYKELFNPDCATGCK
Sequence of Nuclear receptor subfamily 1 group I member 2 (Homo sapiens) (O75469 whole entry, looked up, the tested form may be a part): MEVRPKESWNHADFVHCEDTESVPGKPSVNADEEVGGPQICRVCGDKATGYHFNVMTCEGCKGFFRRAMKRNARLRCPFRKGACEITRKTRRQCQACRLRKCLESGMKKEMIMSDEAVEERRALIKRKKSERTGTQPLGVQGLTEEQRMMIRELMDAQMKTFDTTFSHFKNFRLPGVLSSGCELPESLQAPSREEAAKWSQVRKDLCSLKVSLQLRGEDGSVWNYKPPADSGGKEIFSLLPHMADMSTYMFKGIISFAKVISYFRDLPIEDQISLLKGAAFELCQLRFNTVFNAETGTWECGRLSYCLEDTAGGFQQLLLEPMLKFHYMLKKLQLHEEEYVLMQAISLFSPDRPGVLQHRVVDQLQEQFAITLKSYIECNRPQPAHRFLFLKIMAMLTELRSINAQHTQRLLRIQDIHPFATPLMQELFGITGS
Sequence of E-selectin (Homo sapiens) (P16581 whole entry, looked up): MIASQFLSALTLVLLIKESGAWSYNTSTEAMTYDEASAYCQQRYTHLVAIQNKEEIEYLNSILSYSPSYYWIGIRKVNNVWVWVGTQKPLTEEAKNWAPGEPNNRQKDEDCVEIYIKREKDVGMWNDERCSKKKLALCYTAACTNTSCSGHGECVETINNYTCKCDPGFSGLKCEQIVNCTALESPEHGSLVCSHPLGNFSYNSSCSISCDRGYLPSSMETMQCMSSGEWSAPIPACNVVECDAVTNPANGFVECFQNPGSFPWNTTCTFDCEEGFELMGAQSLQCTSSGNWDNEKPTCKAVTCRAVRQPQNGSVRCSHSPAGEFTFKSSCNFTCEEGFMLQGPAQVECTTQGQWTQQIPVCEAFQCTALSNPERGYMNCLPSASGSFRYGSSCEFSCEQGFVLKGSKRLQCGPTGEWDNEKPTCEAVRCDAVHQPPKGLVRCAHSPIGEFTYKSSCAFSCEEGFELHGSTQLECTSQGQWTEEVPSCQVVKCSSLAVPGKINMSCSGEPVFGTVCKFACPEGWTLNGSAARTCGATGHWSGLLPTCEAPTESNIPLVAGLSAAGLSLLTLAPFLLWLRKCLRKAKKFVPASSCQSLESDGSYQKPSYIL
Sequence of human Peroxisome Proliferator-activated Receptor delta (PPARd), PPARD (gene 5467) (Q03181 whole entry, looked up, the tested form may be a part): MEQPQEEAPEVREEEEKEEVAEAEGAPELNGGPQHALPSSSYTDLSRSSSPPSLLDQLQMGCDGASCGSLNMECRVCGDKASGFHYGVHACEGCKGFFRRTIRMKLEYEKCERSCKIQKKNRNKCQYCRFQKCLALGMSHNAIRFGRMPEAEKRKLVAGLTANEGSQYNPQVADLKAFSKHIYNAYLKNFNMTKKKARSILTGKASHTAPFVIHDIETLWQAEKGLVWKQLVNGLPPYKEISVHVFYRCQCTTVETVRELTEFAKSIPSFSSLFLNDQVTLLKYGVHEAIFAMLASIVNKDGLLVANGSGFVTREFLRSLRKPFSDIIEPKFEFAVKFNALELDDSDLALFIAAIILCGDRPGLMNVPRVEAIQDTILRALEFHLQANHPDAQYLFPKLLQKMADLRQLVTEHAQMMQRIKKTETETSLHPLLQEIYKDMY
Sequence of human Retinoic Acid Receptor gamma (RARg), RARG (gene 5916) (P13631 whole entry, looked up): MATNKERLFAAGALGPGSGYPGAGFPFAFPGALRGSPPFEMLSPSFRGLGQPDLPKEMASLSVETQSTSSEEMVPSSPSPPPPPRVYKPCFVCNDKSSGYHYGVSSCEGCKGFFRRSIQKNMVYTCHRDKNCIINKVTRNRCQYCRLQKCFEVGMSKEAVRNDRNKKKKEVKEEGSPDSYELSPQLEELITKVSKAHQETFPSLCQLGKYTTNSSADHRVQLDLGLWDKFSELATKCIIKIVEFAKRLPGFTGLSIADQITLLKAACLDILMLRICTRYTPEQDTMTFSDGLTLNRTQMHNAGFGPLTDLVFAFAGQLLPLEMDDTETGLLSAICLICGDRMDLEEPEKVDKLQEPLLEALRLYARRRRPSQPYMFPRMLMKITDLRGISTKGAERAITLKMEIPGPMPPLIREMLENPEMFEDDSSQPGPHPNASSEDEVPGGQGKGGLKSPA
Sequence of human RAR-related Orphan Receptor gamma (RORg), RORC (gene 6097) (P51449 whole entry, looked up, the tested form may be a part): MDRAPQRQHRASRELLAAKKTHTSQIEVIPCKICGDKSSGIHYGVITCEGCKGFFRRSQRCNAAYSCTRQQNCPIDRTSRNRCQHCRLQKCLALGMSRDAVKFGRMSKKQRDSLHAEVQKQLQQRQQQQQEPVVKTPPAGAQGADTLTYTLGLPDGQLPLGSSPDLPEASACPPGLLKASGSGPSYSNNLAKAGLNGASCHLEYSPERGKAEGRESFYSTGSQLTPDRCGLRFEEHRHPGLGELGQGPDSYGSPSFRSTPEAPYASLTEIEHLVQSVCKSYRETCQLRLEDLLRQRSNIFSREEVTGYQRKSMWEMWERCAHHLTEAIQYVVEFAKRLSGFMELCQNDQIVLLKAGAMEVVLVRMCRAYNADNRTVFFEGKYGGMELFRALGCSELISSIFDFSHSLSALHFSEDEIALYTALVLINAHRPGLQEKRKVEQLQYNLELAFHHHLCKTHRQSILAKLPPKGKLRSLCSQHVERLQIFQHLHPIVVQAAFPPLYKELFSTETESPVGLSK
Sequence of Retinoic acid receptor RXR-alpha (Homo sapiens) (P19793 whole entry, looked up, the tested form may be a part): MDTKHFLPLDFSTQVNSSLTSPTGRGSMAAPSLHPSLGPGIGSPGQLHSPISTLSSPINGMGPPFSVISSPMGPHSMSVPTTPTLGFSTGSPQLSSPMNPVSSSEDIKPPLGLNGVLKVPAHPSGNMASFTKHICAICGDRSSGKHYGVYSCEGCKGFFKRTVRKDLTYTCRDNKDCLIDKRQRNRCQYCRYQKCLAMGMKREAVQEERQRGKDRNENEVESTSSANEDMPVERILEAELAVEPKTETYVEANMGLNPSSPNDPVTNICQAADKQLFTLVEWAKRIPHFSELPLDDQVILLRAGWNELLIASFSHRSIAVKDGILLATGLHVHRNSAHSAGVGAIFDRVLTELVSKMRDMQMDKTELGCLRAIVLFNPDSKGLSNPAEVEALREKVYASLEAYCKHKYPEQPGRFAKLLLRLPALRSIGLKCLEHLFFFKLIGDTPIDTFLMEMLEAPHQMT
Sequence of human Peroxisome Proliferator-activated Receptor alpha (PPARa), PPARA (gene 5465) (Q07869 whole entry, looked up, the tested form may be a part): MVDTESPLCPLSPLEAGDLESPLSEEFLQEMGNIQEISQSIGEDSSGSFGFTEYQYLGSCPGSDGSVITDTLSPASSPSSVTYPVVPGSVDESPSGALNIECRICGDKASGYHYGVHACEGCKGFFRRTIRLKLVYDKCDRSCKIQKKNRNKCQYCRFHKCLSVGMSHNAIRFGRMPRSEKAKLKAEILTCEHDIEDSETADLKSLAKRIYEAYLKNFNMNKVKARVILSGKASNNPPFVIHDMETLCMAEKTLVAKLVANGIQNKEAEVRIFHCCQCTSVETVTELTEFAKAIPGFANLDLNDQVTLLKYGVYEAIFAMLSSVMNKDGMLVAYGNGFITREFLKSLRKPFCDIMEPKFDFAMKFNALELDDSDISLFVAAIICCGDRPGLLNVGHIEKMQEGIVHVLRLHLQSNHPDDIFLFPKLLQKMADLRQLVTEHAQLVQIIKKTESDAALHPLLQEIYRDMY
Sequence of Retinoic acid receptor alpha (Homo sapiens) (P10276 whole entry, looked up, the tested form may be a part): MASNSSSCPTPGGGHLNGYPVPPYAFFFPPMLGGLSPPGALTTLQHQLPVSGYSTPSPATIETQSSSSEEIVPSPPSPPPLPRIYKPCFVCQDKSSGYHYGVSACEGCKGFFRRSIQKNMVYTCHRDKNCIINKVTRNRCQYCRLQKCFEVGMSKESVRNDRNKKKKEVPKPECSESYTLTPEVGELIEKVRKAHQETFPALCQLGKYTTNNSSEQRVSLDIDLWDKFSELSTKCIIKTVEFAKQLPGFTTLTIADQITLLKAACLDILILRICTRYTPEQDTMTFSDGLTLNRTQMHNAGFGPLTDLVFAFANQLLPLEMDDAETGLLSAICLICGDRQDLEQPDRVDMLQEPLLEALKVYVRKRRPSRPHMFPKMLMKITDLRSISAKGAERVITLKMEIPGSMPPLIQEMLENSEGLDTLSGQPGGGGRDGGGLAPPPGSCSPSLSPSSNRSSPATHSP

OCC(F)(F)C(F)(F)C(F)(F)C(F)(F)C(F)(F)C(F)(F)F
inactive: [1] | [2] | [3] | [4] | [6] | [7] | [8] | [9] | [10] | [11] | [12] | [13] | [14]
active: [3] 46.4 µM | [5] 52.3 µM and 30 µM

CCCCCCCCC(F)(F)C(F)(F)C(F)(F)C(F)(F)C(F)(F)C(F)(F)F
inactive: [1] | [15] | [3] | [4] | [5] | [16] | [17] | [7] | [18] | [10] | [11] | [12] | [13] | [14]
active: [8] 21.2 µM

O=C(Cl)C(F)(F)C(F)(F)C(F)(F)C(F)(F)C(F)(F)C(F)(F)C(F)(F)C(F)(F)F
active: [1] 42.9 µM and 30 µM | [5] 44.9 µM and 53.1 µM and 54.2 µM | [16] 25.2 µM | [8] 25.7 µM | [11] 46.4 µM and 46.3 µM and 55 µM | [12] 49.7 µM | [13] 5.95 µM | [14] 49.4 µM and 51.1 µM and 52.5 µM
inactive: [1] | [15] | [3] | [4] | [17] | [18] | [10] | [12] | [13]

CCCCCCCOC(=O)c1ccccc1C(=O)OCCCCCCC
inactive: [1] | [2] | [15] | [3] | [5] | [17] | [19] | [7] | [10] | [11] | [12] | [13] | [14]
active: [16] 10.8 µM | [6] 6.29 µM

FC(F)(F)C(F)(F)C(F)(F)C(F)(F)CCI
inactive: [1] | [2] | [15] | [3] | [4] | [5] | [16] | [6] | [17] | [19] | [18] | [10] | [11] | [12] | [13] | [14]
active: [1] 10.6 µM | [16] 36.9 µM | [8] 123 µM

O=C(O)C(F)(F)C(F)(F)C(F)(F)C(F)(F)C(F)(F)C(F)(F)C(F)(F)C(F)(F)Cl
active: [1] 49.9 µM | [5] 53.2 µM and 48.1 µM | [16] 31.1 µM and 34.1 µM | [6] 50 µM | [8] 19.9 µM and 20.5 µM | [10] 23.8 µM | [11] 25.1 µM and 23.6 µM | [12] 47.5 µM and 30 µM | [14] 53.3 µM and 49 µM
inactive: [1] | [15] | [3] | [6] | [17] | [19] | [7] | [18] | [10] | [13]
